Assay results taken from PubChem BioAssay AID652283 (National Center for Advancing Translational Sciences (NCATS), 2013).
Inconclusive results are not listed. Active and inactive are the calls of the source. Calls come from the whole dose curve; as a rule, active = well fitted inhibition curve with a large enough effect; inconclusive = small, poorly fitted or top-dose-only effect; inactive = no such curve, though single readings can be large or run the other way.

test: qHTS Assay for Lipid Storage Modulators: COS7 Assay against Probe and Analogs; details: COS7 lipid droplet area, BODIPY imaging, 18 h; cells loaded with 400 µM oleic acid
In short: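 Lipid droplets, stained with BODIPY 493/503 (nuclei with Hoechst), were counted from microscope images by visual examination and image segmentation. Before fixation, COS7 cells had 17-18 h compound exposure with 400 microM oleic acid in 5% FBS medium, 0.2% DMSO.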

Row | Structure (SMILES) | Potency | max response
1 | CCOc1ccc(CCNC(=O)c2cc3sccc3n2CCN2CCOCC2)cc1OCC | 2.96 µM (active) | 
2 | CCOc1ccc(CCNC(=O)C2CCCCC2)cc1OCC |  | -8.52% (inactive)
3 | CC1(C)CCC(c2ccc(Cl)cc2)=C(CN2CCN(c3ccc(C(=O)NS(=O)(=O)c4ccc(N[C@H](CCN5CCOCC5)CSc5ccccc5)c(S(=O)(=O)C(F)(F)F)c4)cc3)CC2)C1 | 3.72 µM (active) | 
4 | O=C(NC1CCCc2c1cnn2-c1ccc(F)cc1F)c1ccc(C(=O)c2ccccc2)cc1 (centres undefined) |  | 18.1% (inactive)
5 | CCOC(=O)C1CCN(C(=O)C(C)(C)NC(=O)Nc2ccc(-c3ccccc3)cc2)CC1 | 10.5 µM (active) | 
6 | CC(C)(C)OC(=O)N1CCCCC1C(=O)NC1CCCc2c1cnn2-c1ccc(F)cc1F (centres undefined) |  | 7.96% (inactive)
7 | CCOc1ccc(CCNC(=O)c2ccc3ccccc3n2)cc1OCC |  | -25% (inactive)
8 | CCn1c(C(=O)NCc2ccc(OC)c(OC)c2)cc2sccc21 |  | 0.0567% (inactive)
9 | O=C(NCCc1ccc2c(c1)OCO2)c1cc2sccc2[nH]1 |  | 5.04% (inactive)
10 | CCOc1cc(CCNC(=O)c2cc3sccc3n2Cc2ccccc2)cc(F)c1OCC | 2.35 µM (active) | 
11 | CCOC(=O)C1CCN(C(=O)C(C)(C)NC(=O)Nc2ccccc2Cl)CC1 | 13.2 µM (active) | 
12 | COc1ccc(-n2ncc3c2CCCC3NC(=O)c2ccccn2)cc1 (centres undefined) | 4.69 µM (active) | 
13 | CCOc1ccc(CCNC(=O)c2cc3sccc3n2CC=C(C)C)cc1OCC | 2.35 µM (active) | 
14 | CC(C)Oc1ccc(CCNC(=O)c2cc3sccc3n2Cc2ccccc2)cc1OC(C)C | 1.66 µM (active) | 
15 | CCOC(=O)C1CCN(C(=O)C(C)(C)NC(=O)Nc2ccc([N+](=O)[O-])cc2)CC1 |  | 8.04% (inactive)
16 | O=C(NCCc1ccc(O)c(O)c1)c1cc2sccc2n1Cc1ccccc1 |  | 20.9% (inactive)
17 | O=C(NC1CCCc2c1cnn2-c1ccc(F)cc1F)c1ccn[nH]1 (centres undefined) |  | -5.9% (inactive)

Row | Structure (SMILES) | Potency | max response
18 | COc1cc(C)c(Sc2cnc(NC(=O)c3ccc(CNC(C)C(C)(C)C)cc3)s2)cc1C(=O)N1CCN(C(C)=O)CC1 (centres undefined) |  | -8.98% (inactive)
19 | O=C(NC1CCCc2c1cnn2CCO)c1ccccn1 (centres undefined) |  | 14.9% (inactive)
20 | CC(C)(C)OC(=O)NCCOCCOCCOc1ccc(-n2ncc3c2CCCC3NC(=O)c2ccccn2)cc1 (centres undefined) | 18.7 µM (active) | 
21 | COc1cccc(-n2ncc3c2CCCC3NC(=O)c2ccccn2)c1 (centres undefined) | 5.9 µM (active) | 
22 | CCOC(=O)C1CCN(C(=O)C(C)(C)NC(=O)Nc2cccc(C(=O)OC)c2)CC1 |  | 9.87% (inactive)
23 | CCOc1ccc(CCNC(=O)c2cccc(C(=O)c3ccccc3)c2)cc1OCC | 14.8 µM (active) | 
24 | CCOc1ccc(CCNC(=O)c2ccc(N3N=C(C)CC3=O)cc2)cc1OCC |  | 0.211% (inactive)
25 | COc1cc(Nc2ncc(F)c(Nc3ccc4c(n3)NC(=O)C(C)(C)O4)n2)cc(OC)c1OC |  | -7.73% (inactive)
26 | CCOC(=O)C1CCN(C(=O)C(C)(C)NC(=O)Nc2ccc(CN3CCOCC3)cc2)CC1 |  | -3.75% (inactive)
27 | CCOC(=O)C1CCN(C(=O)CNC(=O)Nc2ccccc2Cl)CC1 |  | 11.1% (inactive)
28 | CCOc1cc(F)c(CCNC(=O)c2cc3sccc3n2Cc2ccccc2)cc1OCC |  | -106% (inactive)
29 | O=C(NC1CCCc2c1cnn2-c1cccc(O)c1)c1ccccn1 (centres undefined) | 4.18 µM (active) | 
30 | CCOc1ccc(CCNC(=O)c2csc(Br)n2)cc1OCC |  | -17.2% (inactive)
31 | CCOC(=O)C1CCN(C(=O)C(C)(C)NC(=O)Nc2ccc(N)cc2)CC1 |  | -5.67% (inactive)
32 | CC(NCc1ccc2c(c1)nc(NC(=O)c1ccc(-c3cn[nH]c3)s1)n2CC(C)(C)O)C(C)(C)C (centres undefined) | 4.69 µM (active) | 
33 | CCOC(=O)C1CCN(C(=O)C(C)(C)NC(=O)Nc2ccc(F)c(F)c2)CC1 |  | -20.8% (inactive)
34 | O=C(NC1CCCc2c1cnn2-c1ccc(F)cc1F)c1ccncc1 (centres undefined) |  | 1.34% (inactive)
